# Reference: PubChem BioAssay
# Where “and” joins values, the source holds several entries; their conditions need not be identical. Equal entries are not always repeated. Calls of active or inactive are those of the source. Unless noted, no stated cut-off is given here; in the data, active means inhibition above about 80%; inactive means the rest.
# Legend:
# [1] = compounds altering viability of human ES cells (AID 493140; call rule not given here;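 further: cells exposed to compounds for four days before counting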); conditions: human embryonic stem cell survival screen; stronger effect = higher value
# [2] = viability loss with induced miR-34 in A549 – imaging, A549 dox-inducible miR-34, nuclei and caspase counts, primary screen (AID 1347080;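 active means compounds whose cell count with miR-34 switched on is under 0.7 times the count with it off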); conditions: A549 miR-34 inducible, Hoechst nuclei count, 48 h
# [3] = MELAS cybrid and Rieske KO viability enhancers – cell-based, MELAS cybrids, Rieske KO mouse fibroblasts, CellTiter-Glo, primary screen (AID 1508586;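 active means mean z-score across replicates of 1.96 or higher in either the MELAS or the Rieske mutant cell line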;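 further: z relative to plate mean and SD of compound and empty wells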); conditions: low glucose
# [4] = growth inhibition, single agent or in combination, cell-based, chromothripsis tumors, cisplatin or BGB combos (AID 1671449); conditions: LFS_MB_P medulloblastoma cells;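 further: cells exposed for 96 hours; 0% = vehicle DMSO and 100% = killing by high DMSO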
# [5] = growth inhibition, single agent and combos, cell-based, chromothripsis tumors, cisplatin or BGB combos (AID 1671450); conditions: HDN33 neuroblastoma cells, stronger effect = higher value;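 further: cells exposed to compound for four days; 0% = vehicle DMSO and 100% = cell killing by high DMSO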
# [6] = growth inhibition, single agents and combos, ICB984, cell-based, cisplatin or BGB combos, synergistic combos for chromothripsis tumors (AID 1671451; call rule not given here;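 further: cells exposed for 96 hours before readout; 0% = vehicle DMSO and 100% = killing by high DMSO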); conditions: ICB984 medulloblastoma cells, drug combinations, stronger effect = higher value
# [7] = growth inhibition, single agents and combos, LFS_MB_1R, cell-based, cisplatin or BGB combos, synergistic combos for chromothripsis tumors (AID 1671452); conditions: LFS_MB_1R medulloblastoma cells, stronger effect = higher value;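 further: cells exposed for 96 hours before readout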
# [8] = growth inhibition, single agents and combos, HTB85, cell-based, BGB or cisplatin IC20 combos, synergistic combos for chromothripsis tumors (AID 1671453); conditions: HTB85 osteosarcoma cells, drug combinations, stronger effect = higher value;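 further: cells exposed for 96 hours before readout; 0% = vehicle DMSO and 100% = high DMSO killing control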
# [9] = growth inhibition, single agents and combos, CRL2098, cell-based, BGB or cisplatin IC20 combos, synergistic combos for chromothripsis tumors (AID 1671454); conditions: CRL2098 osteosarcoma cells, drug combinations, stronger effect = higher value;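 further: cells exposed for 96 h before readout; 0% = vehicle DMSO and 100% = killing by high DMSO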
# [10] = growth inhibition, single agents and combos, HD-MB03, cell-based, BGB or cisplatin IC20 combos, synergistic combos for chromothripsis tumors (AID 1671455; in the data active means inhibition above about 83%;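 further: 0% = vehicle DMSO and 100% = high DMSO as cytotoxic control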); conditions: HD-MB03 medulloblastoma cells, stronger effect = higher value
# [11] = growth inhibition, single agents and combos, UWB1.289, cell-based, BGB or cisplatin combos, synergistic combos for chromothripsis tumors (AID 1671456); conditions: UWB1.289 ovarian carcinoma cells, stronger effect = higher value;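 further: cells exposed to compound for four days; 0% = vehicle DMSO and 100% = killing by high DMSO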
# [12] = growth inhibition, single agents and combos, LFS_MB_2R, cell-based, cisplatin combos, synergistic combos for chromothripsis tumors (AID 1671457); conditions: LFS_MB_2R medulloblastoma cells, stronger effect = higher value;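 further: cells exposed to compound for four days before readout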
# [13] = growth inhibition, MDA-MB-436, cell-based, BGB or cisplatin combos, synergistic combos for chromothripsis tumors (AID 1671458; call rule not given here;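 further: cells exposed for 96 hours; 0% = vehicle DMSO and 100% = killing by high DMSO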); conditions: MDA-MB-436 breast carcinoma growth inhibition, drug combinations, stronger effect = higher value
# [14] = UWB1.289_BRCA1 ovarian cancer growth, cell-based, BGB or cisplatin combinations (AID 1671459); conditions: UWB1.289 BRCA1 ovarian carcinoma, drug combinations, stronger effect = higher value
# [15] = drug combination toxicity in non-malignant astrocytes – cell-based, BGB or cisplatin IC20 combos, cytotoxicity control for chromothriptic childhood tumor combination screen (AID 1671460); conditions: Human astrocytes, viability inhibition, drug combinations, at 0.5 µM, stronger effect = higher value;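 further: cells exposed to compounds for 96 hours before viability readout; 0% = vehicle and 100% = killing control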
# [16] = BT084 cell growth, single and combined drugs, ICGC_MB145, cisplatin and BGB IC40 combos (AID 1671461); conditions: BT084 medulloblastoma cells, drug combinations, at 0.5 µM, stronger effect = higher value;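 further: cells exposed to drugs for 96 hours; 0% = vehicle DMSO and 100% = high DMSO full killing control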
# [17] = stronger effect = lower value, cell number ratio, induced over uninduced
# [18] = measured here: relative caspase fold change +Dox/-Dox
# [19] = measured here: total cells with miR-34 induction, stronger effect = lower value
# [20] = measured here: total cells without miR-34 induction
# [21] = MELAS cybrid survival, CellTiter-Glo 48 h, stronger effect = higher value
# [22] = Rieske KO mouse fibroblast survival, CellTiter-Glo 72 h
# [23] = measured here: combination with BGB IC40, at 0.05 µM
# [24] = measured here: combination with cisplatin, at 0.5 µM
# [25] = measured here: combination with cisplatin, at 5 µM
smiles,measurement,setting,value
O=C1OC(CN2CCOCC2)CN1N=Cc1ccc([N+](=O)[O-])o1 (configuration not stated),survival,[1],5.92 (inactive)
same,fold change,[2]; [17],0.85 (inactive)
same,fold change,[2]; [18],1.96
same,cell count,[2]; [19],8420
same,cell count,[2]; [20],9900
same,z-score,[3]; [21],-0.512 (inactive)
same,z-score,[3]; [22],-0.452
CN(C)CC(=O)Nc1ccc2[nH]c(=O)c3ccccc3c2c1,fold change,[2]; [17],0.941 (inactive) and 0.916 (inactive)
same,fold change,[2]; [18],0.694 and 0.571
same,cell count,[2]; [19],5000 and 7760
same,cell count,[2]; [20],5310 and 8470
same,z-score,[3]; [21],-0.15 (inactive) and -0.352 (inactive)
same,z-score,[3]; [22],-0.197 and 0.819
same,inhibition,"[4]; at 0.5 µM, stronger effect = higher value",-18.5% (inactive) and -17% (inactive) and -7.46% (inactive)
same,inhibition,"[4]; measured here: combination with BGB IC20, at 0.005 µM",12.4% and -8.96% and -31.5%
same,inhibition,"[4]; measured here: combination with BGB IC40, at 0.005 µM",-19.5% and -21.6% and -39.4%
same,inhibition,[4]; [23],-14.8% and -27.5% and -40.5%
same,inhibition,"[4]; measured here: combination with cisplatin, at 0.5 µM, stronger effect = higher value",-45.3% and -39.5% and -30.4%
same,inhibition,"[4]; measured here: combination with cisplatin, at 5 µM, stronger effect = higher value",4.17% and -17.8% and -4.6%
same,inhibition,"[5]; BGB combo, at 5 µM",7.32% and -6.67% and -9.33%
same,inhibition,[5]; at 0.5 µM,6.02% (inactive) and -1.05% (inactive) and -19% (inactive)
same,inhibition,"[5]; cisplatin combo, at 5 µM",17.1% and 1.58% and -10.8%
same,inhibition,"[5]; measured here: with BGB IC20 combination, at 0.5 µM",-3% and -3.63% and -21.1%
same,inhibition,"[5]; measured here: with cisplatin IC20 combination, at 0.5 µM",16.9% and 5.73% and -18.5%
same,inhibition,"[5]; single agent, at 5 µM",15.5% and 10.2% and 30.1%
same,inhibition,"[6]; BGB IC20 combo, at 0.005 µM",-13.3% and -2.95% and -7.79%
same,inhibition,"[6]; BGB IC40 combo, at 0.005 µM",-17% and -47.2% and -17.2%
same,inhibition,"[6]; BGB IC40 combo, at 0.05 µM",-0.058% and 4.16% and -0.711%
same,inhibition,[6]; at 0.5 µM,-28.4% (inactive) and -20.4% (inactive) and -5.86% (inactive)
same,inhibition,"[6]; cisplatin combo, at 0.05 µM",-2.85% and 1.48% and -4.33%
same,inhibition,"[6]; cisplatin combo, at 0.5 µM",-27.2% and -5.09% and 16.6%
same,inhibition,"[6]; cisplatin combo, at 5 µM",-20% and -21% and -0.405%
same,inhibition,"[6]; measured here: 5 uM single agent, at 5 µM",-18.7% and -14.3% and -10.6%
same,inhibition,[7]; at 0.5 µM,-13.8% (inactive) and -13.5% (inactive) and -14% (inactive)
same,inhibition,[7]; [23],-3.83% and -23.1% and -25.7%
same,inhibition,[7]; [24],0.486% and -10.2% and -9.3%
same,inhibition,[7]; [25],-18.1% and 3.23% and -15.4%
same,inhibition,[8]; at 0.5 µM,-2.64% (inactive) and 6.11% (inactive) and -9.79% (inactive)
same,inhibition,"[8]; measured here: with BGB IC20, at 0.5 µM",-8.36% and -5.68% and -25.9%
same,inhibition,"[8]; measured here: with BGB IC20, at 5 µM",-24.1% and 8.44% and -2.25%
same,inhibition,"[8]; measured here: with cisplatin IC20, at 0.5 µM",-8.52% and 5.14% and 3.46%
same,inhibition,"[8]; measured here: with cisplatin IC20, at 5 µM",-29.8% and -39.5% and -46.8%
same,inhibition,"[8]; single agent, at 5 µM",1.63% and -7.42% and 3.8%
same,inhibition,[9]; at 0.5 µM,-36.8% (inactive) and -23.4% (inactive) and -51.4% (inactive)
same,inhibition,"[9]; measured here: combination with BGB at IC20, at 0.5 µM",-71.3% and -23.5% and -26.5%
same,inhibition,"[9]; measured here: combination with cisplatin at IC20, at 0.5 µM",-19% and -5.62% and -82%
same,inhibition,[10]; at 0.5 µM,-0.31% (inactive) and -9.88% (inactive) and -18.4% (inactive)
same,inhibition,"[10]; measured here: combo with BGB at IC20, at 0.5 µM",0.82% and -0.47% and -22%
same,inhibition,"[10]; measured here: combo with cisplatin at IC20, at 0.5 µM",-8.4% and -20.4% and -29.9%
same,inhibition,[11]; at 0.5 µM,3.12% (inactive) and 0.71% (inactive) and -1.11% (inactive)
same,inhibition,"[11]; measured here: inhibition with BGB combination, at 0.05 µM",-1.46% and -11.5% and -12.3%
same,inhibition,"[11]; measured here: inhibition with cisplatin combination, at 0.05 µM",-5.87% and -5.94% and -12.4%
same,inhibition,[12]; at 0.5 µM,-1.17% (inactive) and -17.8% (inactive) and -26.4% (inactive)
same,inhibition,[12]; [24],-1.41% and -14.7% and -24.5%
same,inhibition,[12]; [25],-64% and -69.6% and -24.6%
same,inhibition,[13]; at 0.5 µM,-4.41% (inactive) and -15.5% (inactive) and -5.43% (inactive)
same,inhibition,"[13]; measured here: BGB combination, at 0.5 µM",-3.67% and -13.7% and -14%
same,inhibition,"[13]; measured here: BGB combination, at 5 µM",-15.9% and -32.7% and -34.6%
same,inhibition,"[13]; measured here: cisplatin combination, at 0.5 µM",-8.29% and -33% and -6.83%
same,inhibition,"[13]; measured here: cisplatin combination, at 5 µM",-17.2% and -39.2% and -6.55%
same,inhibition,"[14]; BGB combination, concentration series, at 5 µM",-7.67% and -9.61% and 17%
same,inhibition,[14]; at 0.5 µM,1.59% (inactive) and -0.05% (inactive) and -1.7% (inactive)
same,inhibition,"[14]; cisplatin combination, concentration series, at 5 µM",16.4% and 6.78% and -0.772%
same,inhibition,[15],0.7% (inactive) and -7.07% (inactive) and 10.3% (inactive)
same,inhibition,[15]; measured here: combo with BGB IC20,-4.06% and -11% and -10.6%
same,inhibition,[15]; measured here: combo with cisplatin IC20,6.3% and -10.6% and 20.9%
same,inhibition,[16],-5% (inactive) and -17.7% (inactive) and -25% (inactive)
